Source: PubChem BioAssay
A number with no mark means an inactive call. The rule behind the calls is not given here.

The compounds below were run against L-lactate dehydrogenase (Plasmodium falciparum (isolate CDC / Honduras)) (UniProt Q27743) (assay: PfLDH activity inhibition – cell lysate, 3D7 strain, counter-screen for P. falciparum growth inhibition project (AID 2304;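 note: 0% = vehicle and 100% = reference inhibitor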)). Settings: P. falciparum 3D7 crude extract, LDH APAD/NBT absorbance; at 2 µM; stronger effect = higher value.
Sequence of L-lactate dehydrogenase (Plasmodium falciparum (isolate CDC / Honduras)) (Q27743 whole entry, looked up): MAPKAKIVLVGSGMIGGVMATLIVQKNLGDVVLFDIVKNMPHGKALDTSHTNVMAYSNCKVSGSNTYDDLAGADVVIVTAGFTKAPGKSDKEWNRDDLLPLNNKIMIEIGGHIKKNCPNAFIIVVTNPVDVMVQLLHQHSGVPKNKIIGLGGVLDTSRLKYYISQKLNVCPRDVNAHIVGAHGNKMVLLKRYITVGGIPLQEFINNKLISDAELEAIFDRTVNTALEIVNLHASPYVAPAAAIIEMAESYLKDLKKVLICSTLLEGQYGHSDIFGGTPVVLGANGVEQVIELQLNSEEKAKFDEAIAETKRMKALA
For `CCc1nc2c(cnn2CC)c(NC2CCOCC2)c1CNC(=O)c1ccoc1C`, the inhibition was 2%.
Work on `CCOC(=O)c1cc(C(=O)NCCCCN2CCC(c3ccc(CC)cc3OCC)CC2)ccc1-c1ccc(C(F)(F)F)cc1` yielded an inhibition of -1%.
For `Cn1cnc2c(SCc3ccc(OCc4ccccc4)cc3)ncnc21`, the inhibition was -6%.
`COc1ccc(/C=C/C(=O)Nc2ccc(-c3ccncc3)cc2)cc1CCCN(C)C` was tested, and the inhibition was 1%.
For `C/C=C/COc1ccc2ccccc2c1CNCCCCCCCCNCc1c(OC/C=C/C)ccc2ccccc12`, the inhibition was 3%.
Compound `N=c1c(C(=O)NCc2ccccc2)cc2c(=O)n3ccccc3nc2n1CCc1ccccc1` has an inhibition of -6%.
In the case of `CCOc1ccc2nc(C)cc(NN=Cc3cccc(F)c3)c2c1`, the inhibition is reported as 0%.
In the case of `Nc1nc2ncn(COC(COCc3ccccc3)COCc3ccccc3)c2c(=O)[nH]1` (tested in a mixture with another compound), the inhibition is reported as -7%.
`N#Cc1cccc(NC(=O)c2cccc(S(=O)(=O)NC3CCN(CC4CCCCC4)C3)c2)c1` (configuration not stated) gave an inhibition of 1%.
For `O=C(COc1ccccc1)N(Cc1ccc(-c2ccc(CNC3Cc4ccccc4C3)cc2)cc1)C1CCNCC1`, the inhibition was -1%.
Work on `Cc1ccccc1CNc1noc(-c2sccc2Br)n1` yielded an inhibition of -3%.
In the case of `CCOC(=O)[C@H](Cc1cc([N+](=O)[O-])c(Oc2ccc(OC)c(Cc3ccc(OC)c(C(C)C)c3)c2)c([N+](=O)[O-])c1)NC(=O)C(F)(F)F`, the inhibition is reported as -3%.
Work on `CCC1N=C(N)N=C(N)N1OCc1ccc(Cl)c(Cl)c1` (configuration not stated) yielded an inhibition of -4%.
Compound `CC(C)(C)c1ccccc1OCCCON1C(N)=NC(N)=NC1(C)C` has an inhibition of 5%.
Work on `COc1ccccc1-c1cccc2c(NC(=O)Nc3ccc4nccc(N5CCN(C)CC5)c4c3)ccnc12` yielded an inhibition of 5%.
For `CC(C)(C)c1ccc2nccc(Nc3cccc(O)c3)c2c1`, the inhibition was 0%.
`CCc1cn2c3c(cc(C(=O)N[C@@H](Cc4cccc(Cl)c4)[C@H](O)CNC4CCOCC4)cc13)N(C)S(=O)(=O)CC2` gave an inhibition of -1%.
Work on `CC[C@H](C)CNC(=O)c1ccnc(-c2ccc(CN3CCC(N4CCCC4)CC3)cc2)c1` yielded an inhibition of -2%.
Compound `Cc1cccc(Nc2nc(C)cc(N3CCCN(CC4CCCCC4)CC3)n2)c1` has an inhibition of -2%.
`CCCCN1CCN(c2cc(NS(=O)(=O)c3cccc(C(=O)Nc4ccc(C(F)(F)F)cc4)c3)ccc2OC)CC1` gave an inhibition of 4%.
`CCC1(CC)N=C(N)N=C(N)N1OCc1ccc(Cl)c(Cl)c1` was tested, and the inhibition was -1%.
In the case of `CNC(=O)C(C)N(c1ccc(Cl)cc1)c1nc(C(C)(C)C)cs1` (configuration not stated), the inhibition is reported as 7%.
`CCC[C@@H]([C@@H](CC(C)C)C(=O)N[C@@H](CCCCNC(=O)c1ccccn1)C(=O)Nc1nccs1)N(O)C=O` gave an inhibition of -3%.
In the case of `CCN=C1NC2=C(CC(C(C)(C)C)CC2)C2(CCC(C(C)(C)C)CC2)S1` (configuration not stated), the inhibition is reported as 4%.
Work on `C[C@@H]1CN(c2ncc(-c3ccc(CNC4Cc5ccccc5C4)cc3)cn2)C[C@H](C)N1` yielded an inhibition of -10%.
Compound `O=C(NCc1ccc(Cl)c(Cl)c1)c1cccc(C2CCCN(Cc3ccc4nc[nH]c4c3)C2)c1` (configuration not stated) has an inhibition of 5%.
With `Cc1ccc2c(Cl)c(C(=O)N3CC(C)OC(C)C3)sc2c1` (configuration not stated) the inhibition was 3%.
In the case of `COc1cccc(Nc2nc(N)c3ccccc3n2)c1`, the inhibition is reported as -2%.
Compound `Cc1c(CCNC(=O)CCCN2CC(C)CC(C)C2)c2ccccc2n1C` (configuration not stated) has an inhibition of -9%.
`COc1ccc2nccc([C@@H](O)CN3CCC(NC(=O)c4nc(Cl)c(Cl)c(N)c4Cl)CC3)c2c1` gave an inhibition of 2%.
Work on `O=C(c1cc(C(=O)NC2CCCCC2)c(=O)n(C2CCCCC2)c1)c1cc(F)ccc1O` yielded an inhibition of -2%.
`O=C(Nc1cccc(CN2CCN(Cc3cccc(O)c3)CC2)c1)c1cc2ccccc2s1` was tested, and the inhibition was 0%.
`CC(C)C[C@H](NC(=O)c1cc2ccccc2s1)C(=O)N[C@H]1CCN(Cc2ccc(OCCCN(C)C)c(Cl)c2)C1` was tested, and the inhibition was 1%.
`O=C(CCOc1ccccc1)NCC1CCCO1` (configuration not stated) was tested, and the inhibition was -3%.
In the case of `COc1ccccc1Nc1nc(C)cc(NCc2ccc(-n3ccnc3)cc2)n1`, the inhibition is reported as -2%.
Compound `O=C(N[C@@H](CC1CCCCC1)C(=O)NCCN1CCCCC1)c1ccc(O)c(-c2ccc(Cl)c(Cl)c2)c1` has an inhibition of -6%.
For `O=C(Nc1ccc(Cl)cc1)c1ccc(CN2CCCN(CC3CCCCC3)CC2)cc1`, the inhibition was 0%.
